Measurements: PubChem BioAssay (NCI)
The panel holds about 83,000 compounds, 20% with a hit somewhere; the sample as a whole holds those more often.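 Note: values are percent growth. 100 is the growth of untreated cells, values between 100 and 0 indicate rising inhibition; between -100 and 0 indicates cell death.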 A number with no mark means an inactive call. The source made the active and inactive calls. The calls were made as follows: active = growth percent below 10; inactive = the rest.

Experiments:
Assay in all cases: NCI-60 one-dose screen, 48 h (100 = growth as untreated, 0 = no growth, -100 = all killed)
Settings in all cases: 10 µM
NCI-H23 lung = system: NCI-H23 lung
NCI-H226 lung = system: NCI-H226 lung
NCI-H322M lung = system: NCI-H322M lung
HOP-62 NSCLC = system: HOP-62 NSCLC
NCI-H460 lung = system: NCI-H460 lung
HOP-92 NSCLC = system: HOP-92 NSCLC
NCI-H522 lung = system: NCI-H522 lung
A549/ATCC NSCLC = system: A549/ATCC NSCLC
786-0 renal = system: 786-0 renal
COLO 205 colon = system: COLO 205 colon

Row | Structure (SMILES) | growth (NCI-H23 lung) | growth (NCI-H226 lung) | growth (NCI-H322M lung) | growth (HOP-62 NSCLC) | growth (NCI-H460 lung) | growth (HOP-92 NSCLC) | growth (NCI-H522 lung) | growth (A549/ATCC NSCLC) | growth (786-0 renal) | growth (COLO 205 colon)
1 | O=C(OCC1OC(n2cc(C(F)(F)F)c(=O)[nH]c2=O)CC1OC(=O)c1ccc([N+](=O)[O-])cc1)c1ccc([N+](=O)[O-])cc1 (stereo not given) | 90.9% | 72.5% | 91.2% | 75.9% | 31.2% | 69.9% | 76.6% | 69.6% | 18.9% | 87.8%
2 | Cc1nc(Nc2nc3ccccc3o2)nc(-c2cccc([N+](=O)[O-])c2)c1C(=O)Nc1ccc(F)c(Cl)c1 | 0.258% (active) | 10.3% | 24.9% | 16% | 2.04% (active) | -38.9% (active) | -20.5% (active) | 5.85% (active) | 18.4% | 9.63% (active)
3 | Cc1cccc2c1O/C(=C\c1ncc([N+](=O)[O-])n1C)C2=O | -13.7% (active) | -25% (active) | -17.9% (active) | -33.5% (active) | -29.1% (active) | -32.6% (active) | -55.8% (active) | -25.7% (active) | -28.5% (active) | -52.3% (active)
4 | COc1cc(/C=C/C(=O)c2cc(-c3ccc(C(F)(F)F)cc3)ccc2O)cc(OC)c1OC | 64.3% | 84.1% | 82.1% | 98.7% | 56.5% | 63.1% | 40.8% | 81.4% | 80.3% | 71.6%
5 | O=C(COc1ccc(Cl)cc1Cl)Oc1coc(CSc2nc3ccccc3s2)cc1=O | 94.5% | 93.8% | 114% | 107% | 101% | 110% | 74.8% | 27.8% | 113% | 114%
6 | COc1ccccc1S(=O)(=O)Nc1ccc2c(c1)CN(C)C(=O)N2 | 56.7% | 63% | 42.9% | 44.3% | 55.8% | 2.37% (active) | 26.1% | 50.5% | 72.7% | 38.4%
7 | O=C1/C(=C/c2ccc(O)cc2)CSc2ccc(Cl)cc21 | 91.3% | 82.2% | 92.3% | 90.9% | 96.5% | 75.6% | -26.2% (active) | 86.7% | 85.5% | 108%
8 | Cc1ccc([P+](Cc2ccc([N+](=O)[O-])cc2)(c2ccc(C)cc2)c2ccc(C)cc2)cc1 | 41% | 80.6% | 69.3% | 70.8% | 60.5% | -19.6% (active) | 0.971% (active) | 81% | 82.4% | 7.68% (active)
9 | Nc1ccc2c(c1)Cc1cc(N)c(Cl)cc1-2 | 103% | 107% | 88.1% | 109% | 105% | 76.4% | 92.2% | 88.2% | 97.7% | 105%
10 | Cc1cc(C)c(C(=O)OC(C)CNC2CCCCC2)c(C)c1 (stereo not given) | 94.1% | 99.6% | 95.4% | 85.7% | 98% | 51.9% | 99.4% | 102% | 93.2% | 96.8%
11 | O=C(NNc1nc(N2CCCC2)nc(N2CCCC2)n1)c1ccccc1 | 99.3% | 107% | 94.9% | 101% | 117% | 83.5% | 94.2% | 104% | 121% | 109%
12 | CCC(O)c1ccc(Br)cc1NC(=O)c1cccc(Cl)c1 (stereo not given) | 28% | -1.35% (active) | 29.4% | 28% | 3.22% (active) | 48.6% | 24.2% | 4.24% (active) | 18.1% | 93.9%
13 | CCOC(=O)C1=C(Nc2ccc(OC)cc2)C(N)=NC1=N | 52.6% | 42.9% | 50.2% | 52.4% | 22.2% | 48.4% | 42% | 31.8% | 59.3% | -10.1% (active)
14 | Nc1nc(SCC#CCCl)c2[nH]cnc2n1 | 66.2% | 65.1% | 62.7% | 94.2% | 29% | 39.9% | 20.1% | 54.5% | 41.5% | 47.7%
15 | COc1ccc2nc(C)cc(Nc3ccc(Cl)cc3)c2c1 | 104% | 99.9% | 95.1% | 104% | 91.8% | 156% | 105% | 92.2% | 109% | 107%
16 | COc1cc2c3c(cccc3c1)C(=O)N(CCN1CCCC1)C2=O | 32.5% | 0.818% (active) | 13.6% | 25.7% | -22% (active) | -8.44% (active) | -11% (active) | 6.08% (active) | 36.1% | 4.92% (active)
17 | CCCn1c(=O)c2c(nc(-c3cccc(OCCCCl)c3)n2C)n(CCC)c1=O | 59.1% | 16.5% | 41% | -18.3% (active) | 24.4% | -1.14% (active) | 83.2% | 28.3% | 23.9% | 65.8%
18 | NC(=O)C12C(=O)NC(=O)C1(C(=O)O)C21CCCC1 (stereo not given) | 109% | 110% | 104% | 110% | 117% | 102% | 111% | 99% | 101% | 115%
19 | CCc1ccc(-c2nnc(COc3ccc(-c4nc5ccccc5[nH]4)cc3OC)o2)cc1 | 72.4% | 81.4% | 96.9% | 83.2% | 45.5% | 79% | 91.6% | 60.3% | 22.3% | 64.4%
20 | CC(C)OP(=O)(O)c1ncc(-c2ccc(C(F)(F)F)cc2)c(NC2CCCCCC2)n1 | 62.6% | 74.1% | 91.1% | 70.5% | 41.5% | 22.8% | 48.8% | 49.2% | 81.6% | 61%
21 | NC(N)=NS(=O)(=O)c1ccc(Nc2ccc3nnc(-c4ccncc4)n3n2)cc1 | 102% | 96.5% | 103% | 110% | 98.3% | 107% | -57.2% (active) | 108% | 104% | 111%
22 | O=C(O)c1ccccc1C(=O)c1cccc2c(F)cccc12 | 102% | 97.4% | 108% | 105% | 115% | 83% | 103% | 96.9% | 104% | 102%
23 | CCN(CC)c1ccc(/C=C/C2=[N+](C)c3ccccc3C2(C)C)c(C)c1 | 11.1% | 17.7% | 27.6% | 5.39% (active) | 2.94% (active) | -19.5% (active) | -14.4% (active) | 9.85% (active) | 13.1% | -58.4% (active)
24 | CCc1c(C(=O)NCc2c(O)ccc3cccc(O)c23)[nH]c(C)c1C(C)=O | 23.4% | 52.7% | 69.5% | 59% | 43.4% | 32.8% | 11.4% | 27.3% | 60.9% | 69.5%
25 | O=S(=O)(NCCO)c1ccc(OCCOc2ccc(S(=O)(=O)NCCO)cc2)cc1 | 96.6% | 91.3% | 90.4% | 90.7% | 111% | 81.1% | 91.7% | 95% | 96.9% | 104%
26 | O=C(Nc1cccc(-c2nc3ccccc3[nH]2)c1)c1cccc(NC(=O)c2ccco2)c1 | 98% | 90.1% | 94.1% | 73.2% | 91.6% | 38.8% | 98.5% | 82.7% | 67% | 31.4%
27 | Cc1ccc(C)c2c1sc1nc3n[nH]c(N)c3c(=N)n12 | 107% | 105% | 113% | 104% | 107% | 97.2% | 87.4% | 106% | 111% | 112%
